Test results as given in PubChem BioAssay (Tox21).
Records with an inconclusive call do not appear. Activity calls are given as the source filed them. Unless noted, calls come from the whole dose curve; as a rule, active = well fitted curve in the direction sought with a large enough effect in the repeat runs; inconclusive = weak or mixed curves; inactive = no such curve, though single readings can be large; an effect the other way counts as inactive or inconclusive.

Key:
[1] = qHTS assay for small molecule agonists of the p53 signaling pathway (AID 651631; calls by dose curve; note: nearly all actives have a fitted effect of over 15% in size); conditions: HCT-116 p53RE-bla reporter, beta-lactamase FRET ratio, 16 h; series mostly up to 73.3 µM
Procedure, shortened: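 Beta-lactamase reporter activity under p53 response elements was quantified in HCT-116 cells by FRET fluorescence, following 16 h incubation with test compounds at 37 °C and 2 h substrate development at room temperature.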

[2] = qHTS assay for small molecules that induce genotoxicity in human embryonic kidney cells expressing luciferase-tagged ATAD5 (AID 651632); conditions: HEK293T ATAD5-luciferase induction, 16 h; series mostly up to 83.3 µM; note: nearly all actives have a fitted effect of over 15% in size
Procedure, shortened: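 HEK293T cells carrying luciferase-tagged ATAD5 were given compound or DMSO vehicle and incubated 16 hr at 37C, 5% CO2. Luciferase activity was read after 30 min at room temperature with Amplite; a rise signals genotoxic stress.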

[3] = qHTS assay for small molecule agonists of the p53 signaling pathway - cell viability (AID 651633; calls by dose curve; note: nearly all actives have a fitted effect of over 30% in size); conditions: p53RE-bla HCT-116 viability, ATP luminescence, 16 h; series mostly up to 83.3 µM
Procedure, shortened: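 p53RE-bla cells, seeded at 4,000 per well and rested 5 h at 37 C/5% CO2, received compounds in DMSO for 16 h at 37 C. CellTiter-Glo was then added, and luminescence was read after 30 min at room temperature to gauge cytotoxicity.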

[4] = qHTS assay for small molecules that induce genotoxicity in human embryonic kidney cells expressing luciferase-tagged ATAD5 - cell viability (AID 651634; calls by dose curve; note: nearly all actives have a fitted effect of over 25% in size); conditions: HEK293T ATAD5-luc cells viability, CellTiter-Fluor, 15.5 h; series mostly up to 83.3 µM
Procedure, shortened: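 HEK293T cells carrying luciferase-tagged ATAD5, 2,000 cells/well, exposed to compound for 15.5 hr at 37C. Viability read as live-cell protease activity by CellTiter-Fluor fluorescence after 30 min at 37C.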

[5] = qHTS assay for small molecule disruptors of the mitochondrial membrane potential - cell viability (AID 720634; calls by dose curve;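 note: human HepG2 liver cancer cells; nearly all actives have a fitted effect of over 20% in size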); conditions: HepG2 viability, ATP luminescence (CellTiter-Glo), 1 h; series mostly up to 83.2 µM
Procedure, shortened: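 HepG2 cells, 2,000 per well, attached overnight, then treated 1 hr at 37 C, 5% CO2. Viability read as ATP by CellTiter-Glo luminescence after 30 min at room temperature. Read in the same wells as the m-MPI membrane-potential dye assay.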

[6] = qHTS assay to test for compound auto fluorescence at 535 nm (green) in HepG2 cells (AID 720675); conditions: green autofluorescence 485/535 nm, 1 h; series mostly up to 91.3 µM
[7] = qHTS assay to test for compound auto fluorescence at 590 nm (red) in HEK293 cells (AID 720679); conditions: red autofluorescence 540/590 nm; series mostly up to 91.3 µM
Procedure, shortened: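 Red autofluorescence, HEK293 cells: 2,000 cells/well; attach 4-5 hr 37C; add 23 nL cpd or DMSO; incubate o/n 37C 5% CO2; read Ex540/Em590; Rose Bengal sodium reference.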

[8] = qHTS assay for small molecule disruptors of the mitochondrial membrane potential (AID 720635); conditions: HepG2 mitochondrial membrane potential, Mito-MPS dye ratio; series mostly up to 83.2 µM
Procedure, shortened: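 HepG2 cells (2,000/well) attached overnight at 37C, then took compound for 1 hr at 37C, 5% CO2. Mito-MPS dye was added for 30 min; fluorescence was read at 490/535 nm (monomers) and 540/590 nm (aggregates).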

[9] = qHTS assay to test for compound auto fluorescence at 590 nm (red) in HepG2 cells (AID 720674); conditions: HepG2 autofluorescence, red 540/590 nm, 1 h; series mostly up to 91.3 µM
Procedure, shortened: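 Rose Bengal sodium served as the red fluorophore standard. HepG2 monolayers (overnight attachment, MEM with 10% FBS) were exposed to test compounds for 1 hr at 37 C and read at Ex 540/Em 590 nm.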

[10] = qHTS assay to test for compound auto fluorescence at 460 nm (blue) in HEK293 cells (AID 720678); conditions: blue autofluorescence 405/460 nm; series mostly up to 91.3 µM
Procedure, shortened: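 Intrinsic compound fluorescence is recorded in live HEK293 cultures after overnight incubation at 37C, 5% CO2, using excitation 405 nm and emission 460 nm. Values are referenced to triamterene.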
% is set by controls: 0 for no effect and ±100 for the full control effect.

C=C(C)C(=O)OC1CC(C)CC(C)(C)C1 (centres undefined)
inactive: outcome [1] | outcome [2] | outcome [3] | Potency [4] | outcome [5] | outcome [6] | outcome [7]

C/C=C(\C)C(=O)OCC/C=C\CC
inactive: outcome [1] | outcome [2] | outcome [3] | Potency [4] | Potency [8] | outcome [9] | outcome [6] | outcome [10] | outcome [7]

NS(=O)(=O)c1ccc(Cl)c(S(N)(=O)=O)c1
inactive: outcome [1] | outcome [2] | outcome [3] | Potency [4] | outcome [5] | outcome [6] | outcome [7]

CC(=O)Nc1ncc([N+](=O)[O-])s1
inactive: outcome [1] | outcome [2] | outcome [3] | Potency [4] | outcome [5] | outcome [9] | outcome [6] | outcome [7]

Cc1ccc(S(=O)(=O)NC(=O)NC2CCCCCCC2)cc1
inactive: outcome [1] | outcome [2] | outcome [3] | Potency [4] | Potency [8] | outcome [9] | outcome [6] | outcome [7]

CCCO
inactive: outcome [1] | outcome [2] | outcome [3] | Potency [4] | Potency [8] | outcome [9] | outcome [6] | outcome [10] | outcome [7]

F[Si-2](F)(F)(F)(F)F
inactive: outcome [1] | outcome [2] | outcome [3] | Potency [4] | outcome [5] | outcome [9] | outcome [7]

CCNC(=O)/C=C/c1cccc(Br)c1
inactive: outcome [1] | outcome [2] | outcome [3] | Potency [4] | outcome [5] | outcome [10] | outcome [7]

C=CCOCC(CO)(COCC=C)COCC=C
inactive: outcome [1] | outcome [2] | outcome [3] | Potency [4] | Potency [8] | outcome [9] | outcome [10] | outcome [7]

O=C(O)/C=C/c1ccccc1
inactive: outcome [1] | outcome [2] | outcome [3] | Potency [4] | Potency [8] | outcome [9] | outcome [6] | outcome [10] | outcome [7]

CCCCC/C=C/CC(=O)OC
inactive: outcome [1] | outcome [2] | outcome [3] | Potency [4] | outcome [5] | outcome [6] | outcome [7]

C=C[C@@H](C)CCC=C(C)C
inactive: outcome [1] | outcome [2] | outcome [3] | Potency [4] | Potency [8] | outcome [9] | outcome [6] | outcome [10] | outcome [7]

CCCCC(=O)N(C)C
inactive: outcome [1] | outcome [2] | outcome [3] | Potency [4] | Potency [8] | outcome [9] | outcome [6] | outcome [10] | outcome [7]

CCCCCCCCCCC
inactive: outcome [1] | outcome [2] | outcome [3] | Potency [4] | Potency [8] | outcome [9] | outcome [10] | outcome [7]

O=C(Nc1cccc(C2=NCCN2)c1)Nc1cccc(C2=NCCN2)c1
inactive: outcome [1] | outcome [2] | outcome [3] | Potency [4] | Potency [8] | outcome [9] | outcome [6] | outcome [10] | outcome [7]

CN(C)CCOCCN(C)CCO
inactive: outcome [1] | outcome [2] | outcome [3] | Potency [4] | outcome [9] | outcome [6] | outcome [10] | outcome [7]

COc1cc(C=O)ccc1OC(=O)C(C)C
inactive: outcome [1] | outcome [2] | outcome [3] | Potency [4] | Potency [8] | outcome [6] | outcome [10] | outcome [7]

CC(C)CCCC(C)CC=O (centres undefined)
inactive: outcome [1] | outcome [2] | outcome [3] | Potency [4] | outcome [5] | outcome [9] | outcome [10] | outcome [7]

CC(Cl)COP(=O)(OCC(C)Cl)OCC(C)Cl (centres undefined)
inactive: outcome [1] | outcome [2] | outcome [3] | Potency [4] | outcome [5] | outcome [6] | outcome [10] | outcome [7]

CCCCCCCCCCCCCCCCI
inactive: outcome [1] | outcome [2] | outcome [3] | Potency [4] | Potency [8] | fluorescence, relative to Rose Bengal [9] 0.0421% [at 18.6 µM] | fluorescence, % of fluorescein control [6] -0.0199% [at 18.6 µM] | fluorescence, % of fluorescent control [7] 0.21% [at 18.6 µM]

O=CN1CCOCC1
inactive: outcome [1] | outcome [2] | outcome [3] | Potency [4] | outcome [5] | outcome [9] | outcome [10] | outcome [7]

O=C1OC(=O)c2cc(Oc3ccc4c(c3)C(=O)OC4=O)ccc21
inactive: outcome [1] | outcome [2] | outcome [3] | Potency [4] | Potency [8] | outcome [6] | outcome [10] | outcome [7]

CCCOC(=O)CCCCC(=O)OCCC
inactive: outcome [1] | outcome [2] | outcome [3] | Potency [4] | outcome [5] | outcome [6] | outcome [10] | outcome [7]

CCCCCCCCCCCCC
inactive: outcome [1] | outcome [2] | outcome [3] | Potency [4] | Potency [8] | outcome [9] | outcome [10] | outcome [7]

NC(=O)NNC(N)=O
inactive: outcome [1] | outcome [2] | outcome [3] | Potency [4] | outcome [5] | outcome [9] | outcome [6] | outcome [10] | outcome [7]

CCCCOC(=O)[C@@H](C)Oc1ccc(Oc2ccc(C(F)(F)F)cn2)cc1
inactive: outcome [1] | outcome [2] | outcome [3] | Potency [4] | Potency [8] | outcome [9] | outcome [10] | outcome [7]

COc1ccc(OC)c(NC(=O)CC(C)=O)c1
inactive: outcome [1] | outcome [2] | outcome [3] | Potency [4] | outcome [5] | outcome [9] | outcome [10] | outcome [7]

O=c1[nH]c(=O)c2[nH]c(=O)[nH]c2[nH]1
inactive: outcome [1] | outcome [2] | outcome [3] | Potency [4] | Potency [8] | outcome [9] | outcome [10] | outcome [7]

COc1ccc(NS(=O)(=O)c2ccc(N)cc2)nn1
inactive: outcome [1] | outcome [2] | outcome [3] | Potency [4] | outcome [5] | fluorescence, % of fluorescein control [6] -0.0175% [at 18.6 µM] | fluorescence, % of triamterene [10] -0.19% [at 18.6 µM] | fluorescence, % of fluorescent control [7] -0.981% [at 18.6 µM]
